# Laboratory results taken from PubChem BioAssay AID1347076 (National Center for Advancing Translational Sciences (NCATS), 2019).
# In all, about 400,000 compounds went through this assay and about 13,000 (3.2%) were called active. About 18% were inconclusive and are not listed. What follows is part of a selection rich in actives, with near analogues and random picks from the rest. Values without a mark were called inactive. Calls come from the whole dose curve; as a rule, active = well fitted cell-killing curve with a large enough effect; inconclusive = small, poorly fitted or top-dose-only effect, or effect the other way; inactive = flat fitted curve, though single readings scatter.
# Assay: qHTS assay for MDR1-selective chemotherapeutics: Primary screen using the drug-selected MDR subline cells KB-V1; note: nearly all actives have a fitted effect of over 60% in size
# Settings: KB-V1 MDR cells viability, CellTiter-Glo, 72 h; series mostly up to 46.1 µM; activity change, negative = cytotoxicity: at the top concentration
# How it was run: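 Drug-selected KB-V1 cells, grown in DMEM lacking phenol red with 10% FBS, receive compound titrations; after three days at 37 degrees C, surviving cell ATP is quantified by CellTiter-Glo luminescence and responses normalized and curve-fitted.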
# % is set by controls: 0 for no effect and ±100 for the full control effect; potency is the fitted concentration of half-maximal effect.
Compound,"activity change, negative = cytotoxicity [%]",Potency
O=S(=O)(c1ccc(SCc2ccc(Br)cc2)nc1)N1CCOCC1,–,13 µM (active)
COc1ccc(C)cc1N(CC(=O)N1CCC(C)CC1)S(=O)(=O)c1ccc(C)cc1,-20,–
Cn1c(=O)c2c(nc(SCC(=O)Nc3ccc(F)cc3)n2Cc2ccccc2)n(C)c1=O,12.7,–
COC(=O)[C@@]1(Cc2ccc(F)cc2)[C@H]2c3cc(C(=O)N(C)C)n(CCc4c[nH]c5ccc(OC)cc45)c3C[C@H]2CN1C(=O)c1ccccc1,–,18.4 µM (active)
COc1ccc([C@H]2N[C@]3(CCCN(CC4CCCCC4)C3=O)[C@H]3C(=O)N(C)C(=O)[C@@H]23)cc1,-23,–
COc1ccc(-n2nnnc2SCc2nc(N)nc(N3CCOCC3)n2)cc1,-2.46,–
COc1ccc(-c2nc(CCNC(=O)c3ccc(Br)o3)cs2)cc1,0,–
O=C(Nc1ccc(Cl)cc1)Nc1ccc(C(=O)N2CCOCC2)cc1,-1.12,–
CCOC(=O)CSc1nnc(CNc2ccc(F)cc2)o1,8.46,–
COc1ccc(C(C)C)cc1-c1ccc2nncn2c1,0.562,–
Cc1cc([N+](=O)[O-])ccc1NCc1cccc([N+](=O)[O-])c1,-4.27,–
CC1(C)CC(=O)C=C(c2ccccc2CO)C1=O,0,–
CC1=C(C(=O)N2CCOCC2)CC(CC(=O)NCCCN(C)C)C(=O)N1Cc1ccc(C(C)(C)C)cc1 (stereo not drawn),8.92,–
O=C(Nc1cc2ccccc2oc1=O)C1CCCCC1,13.7,–
COc1ccc(CC(N)c2csc(NC(=O)NC(c3ccccc3)c3ccccc3)n2)cc1 (stereo not drawn),3.62,–
COc1ccc(C(O)c2nc(-c3ccc4c(c3)OCO4)cs2)cc1 (stereo not drawn),2.33,–
COc1ccc(CCNC(=O)Nc2ccc3c(c2)c(=O)n(C)n3C)cc1OC,2.68,–
O=C(NC(c1ccco1)c1cc(Cl)c2cccnc2c1O)c1ccccc1 (stereo not drawn),-9.61,–
C/C(CC(=O)NCc1ccc(Cl)cc1)=N\NC(=O)COc1ccc(C)cc1Br,–,8.2 µM (active)
COc1ccccc1NC(=O)CN(c1ccccc1OC)S(=O)(=O)c1ccccc1,0,–
O=C(Oc1ccc(-c2nc(-c3ccccn3)no2)cc1)c1ccccc1,–,7.31 µM (active)
O=[n+]1c2c(n([O-])c3cc(Br)ccc31)CCC2,0,–
Cc1ccc(S(=O)(=O)/N=C(/Nc2ccccn2)c2ccc(Cl)cc2)cc1,-13.7,–
COc1ccc(C(C(=O)NC2CCCCC2)N(C(=O)Cc2c[nH]c3ccccc23)c2ccccc2)cc1OC (stereo not drawn),–,23.1 µM (active)

Compound,"activity change, negative = cytotoxicity [%]",Potency
COc1cc(C(O)c2nc(-c3cnn(C)c3)cs2)ccc1F (stereo not drawn),-7.75,–
CCCNS(=O)(=O)c1ccc(CCC(=O)N2CCCC2)cc1,-7.52,–
CCOc1ccc(C2C(C(=O)NC)=C(C)Nc3nc4ccccc4n32)cc1OC (stereo not drawn),-6.45,–
COC(=O)c1ccccc1NC(=O)c1cnn(-c2ccc(F)cc2)c1-n1cccc1,-36.6,–
CCCn1c(N)c(C(=O)CSc2nnc(Cc3cccs3)n2C2CC2)c(=O)[nH]c1=O,3.91,–
CC(OC(=O)c1ccc(NC(=O)CC#N)cc1)C(=O)Nc1ccc(S(=O)(=O)N2CCCC2)cc1 (stereo not drawn),-7.06,–
CCOC(=O)[C@]12CCC=C1N(Cc1cccc3ccccc13)C(=O)[C@H](CC(=O)NCc1cccc(C(F)(F)F)c1)C2,–,20.6 µM (active)
Cc1cccc(C(=O)NC2CCN(CC(=O)Nc3cccc(Cl)c3)CC2)c1,-32.8,–
CN(CC(=O)Nc1cccc(F)c1)C(=O)C1=COCCO1,17.7,–
Cc1ccc(OCC(=O)Nc2ccccc2C(=O)NC2CC2)cc1,–,8.2 µM (active)
CCOC(=O)c1ccc(-c2ccc(C(=O)Nc3cccnc3)o2)cc1,-20.6,–
C[C@H]1CN([C@@H](C)CO)C(=O)CCCn2cc(nn2)CO[C@@H]1CN(C)S(=O)(=O)c1ccc(-n2cccn2)cc1,0,–
O=C(CN1CCN(S(=O)(=O)c2ccc3ccccc3c2)CC1)NC(=O)NC1CCCCC1,–,18.4 µM (active)
CSc1ccc(CN2CCC2(C)C(=O)Nc2ccc(C)c(O)c2)cc1 (stereo not drawn),4.69,–
COC(=O)c1ccc(COc2ccc(/C=N/NC(=O)C(=O)Nc3ccc(OC)cc3)cc2OC)o1,-3.79,–
Cc1ccc(NC(=O)c2cc3ccccc3o2)cc1,5.73,–
O=C(CNCCC1=CCCCC1)Nc1ccccc1N1CCCCCC1,–,11.6 µM (active)
CCOc1cc(C(C(=O)NCC2CCCO2)N(C(=O)Cn2nnc3ccccc32)c2cccc(OC)c2)ccc1O (stereo not drawn),-0.512,–
C[C@@H]1CN([C@@H](C)CO)C(=O)CCCn2nncc2CO[C@H]1CN(C)C(=O)Nc1ccc(C(F)(F)F)cc1,-3.62,–
CC(Nc1ccccc1)c1cccnc1 (stereo not drawn),35.2,–
Cc1ccc2nc(NCCCNC(=O)c3cnccn3)c(C#N)cc2c1,0.0278,–
O=S(=O)(c1cccc(C(F)(F)F)c1)N1CCN(c2nc(-c3cccs3)nc3ccccc23)CC1,-1.66,–
COc1ccc(OC)c(C(=O)c2coc3ccc(O)c(CN4CCOCC4)c23)c1,–,7.31 µM (active)
Cc1ccc(-c2cnc(C(O)c3cc(Cl)cc(Cl)c3)[nH]2)cc1 (stereo not drawn),-1.01,–
